Among the data in PubChem BioAssay (NCATS) are Potency and outcome values, retold here.

Inconclusive results are not listed. Calls of active or inactive are those of the source. Unless noted, calls come from the whole dose curve; as a rule, active = well fitted curve in the direction sought with a large enough effect; inconclusive = small, poorly fitted or top-dose-only effect, or another doubt; inactive = no such curve, though single readings can be large; an effect the other way counts as inactive or inconclusive.

Experiment [1] is described as follows: NS1 protein of Zika virus - qHTS assay to identify small molecule inhibitors in human HEK 293 cells (AID 1347053). Note: series mostly up to about 46 µM; nearly all actives have a fitted effect of over 55% in size. The gist of the method: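 Readout was TR-FRET using paired anti-NS1 antibodies after 24 h infection of HEK 293 cells with ZIKV MR766 (MOI = 0.5). Compound preceded virus by 1 h; reduced signal reflects lower NS1 expression.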
Background: In qHTS, concentration-response curves come from the screen itself.

Experiment [2] has as its target T1, Tyrosine-protein phosphatase non-receptor type substrate 1 (Homo sapiens) + Leukocyte surface antigen CD47 (Homo sapiens) (UniProt P78324+Q08722). Kind of experiment: CD47-SIRPalpha protein protein interaction - Alpha assay qHTS validation (AID 1347059).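 Note: bead proximity luminescence from CD47 binding SIRPalpha after compound preincubation with SIRPalpha.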 In short, it runs like this: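 In PBS (pH 7.4) with 0.05% IGEPAL CA-630, compound is preincubated with biotin-Avi-SIRPalpha ectodomain before His-CD47 ectodomain and affinity beads are added. Light-protected room-temperature incubations; AlphaScreen readout.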

Experiment [3] has as its target Parathyroid hormone/parathyroid hormone-related peptide receptor (Homo sapiens) (UniProt Q03431). Kind of experiment: qHTS for PTHR1 Agonists: Optimization Screen against the NCGC LOPAC library (AID 1347079).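 Note: GloSensor cAMP luminescence in HEK-293 GP2 cells expressing human PTHR1 with IBMX.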 In short, it runs like this: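 HEK-293 GP2 cells, PTHR1 + GloSensor cAMP; 3000 cells/well, o/n. Luciferin + IBMX 0.5mM each (stock), 1 hr 37C. Cpd titration, 1 hr 37C. Lum after 15 min RT. Ctrl M-PTH(1-15) top 10uM.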

For experiment [4], the target named is N-terminal Xaa-Pro-Lys N-methyltransferase 1 (Homo sapiens) (UniProt Q9BV86). As to the kind of experiment: qHTS Assay for Inhibitors of N-terminal methyltransferase 1 (NTMT1): LOPAC validation of the NTMT1 SAHH-coupled ThioGlo3 Assay (AID 1347143).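 Note: SAH from peptide methylation measured as thiol fluorescence via SAHH coupling and ThioGlo3; nearly all actives have a fitted effect of over 70% in size.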 Note: potency is the fitted concentration of half-maximal effect. The gist of the method:
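In this qHTS pilot against the LOPAC set, 125nM NTMT1 met compounds tested at multiple concentrations, and fluorescence was normalized to background.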

Experiment [5] relates to Zika virus NS2B-NS3 protease (unlinked). Kind of experiment: Optimization of GU AMC qHTS for Zika virus inhibitors: Unlinked NS2B-NS3 protease assay (AID 1347151). Note: nearly all actives have a fitted effect of over 80% in size. Note: potency is the fitted concentration of half-maximal effect. In short, it runs like this: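 Percent inhibition is derived from the 15-min change in AMC fluorescence, normalized against no-inhibitor and no-enzyme controls, then fitted to a 4-parameter Hill curve. Aprotinin was the intraplate control.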

The target of experiment [6] is T1, Tyrosine-protein phosphatase non-receptor type substrate 1 (Homo sapiens) + Leukocyte surface antigen CD47 (Homo sapiens). Kind of experiment: CD47-SIRPalpha protein protein interaction - LANCE assay qHTS validation (AID 1347057; active = well fitted curve in the direction sought with a large enough effect in the signal ratio, with a control signal flat, not every such curve was filed as active; the % refers to the signal ratio; note: series mostly up to about 38 µM). In short, it runs like this:
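Inhibition of soluble CD47/SIRPalpha ectodomain association by titrated compounds, measured as 665/615 nm time-resolved FRET ratio after sequential 30 min room-temperature incubations.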

For experiment [7] the target is unchanged. As to the kind of experiment: CD47-SIRPalpha protein protein interaction - HTRF assay qHTS validation (AID 1347058; active = well fitted curve in the direction sought with a large enough effect in the signal ratio, not every such curve was filed as active; the % refers to the signal ratio; note: series mostly up to about 38 µM). In short, it runs like this: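 Soluble extracellular domains (6His-CD47, Avi-tag-biotinylated SIRPalpha) in PBS pH 7.4 with 0.05% IGEPAL CA-630. Compounds were preincubated 30 min at RT with CD47 and anti-His-Eu, then SIRPalpha and SAV-XL665 were added. TR-FRET 665/615 ratio.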

Another experiment deals with Furin (Homo sapiens) (UniProt P09958). Kind of experiment: Furin counterscreen qHTS for Zika virus inhibitors (AID 1347149). Note: potency is the fitted concentration of half-maximal effect; nearly all actives have a fitted effect of over 70% in size. The gist of the method: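 Counterscreen measures cleavage of 2 microM BOC-RVRR-AMC, below its ~15 microM Km, by 5 nM full-length human furin at pH 7.0 after a 15-min compound preincubation. Inhibition derives from the 15-min fluorescence increase at 37C.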
Sequence of Furin (Homo sapiens) (P09958 whole entry, looked up): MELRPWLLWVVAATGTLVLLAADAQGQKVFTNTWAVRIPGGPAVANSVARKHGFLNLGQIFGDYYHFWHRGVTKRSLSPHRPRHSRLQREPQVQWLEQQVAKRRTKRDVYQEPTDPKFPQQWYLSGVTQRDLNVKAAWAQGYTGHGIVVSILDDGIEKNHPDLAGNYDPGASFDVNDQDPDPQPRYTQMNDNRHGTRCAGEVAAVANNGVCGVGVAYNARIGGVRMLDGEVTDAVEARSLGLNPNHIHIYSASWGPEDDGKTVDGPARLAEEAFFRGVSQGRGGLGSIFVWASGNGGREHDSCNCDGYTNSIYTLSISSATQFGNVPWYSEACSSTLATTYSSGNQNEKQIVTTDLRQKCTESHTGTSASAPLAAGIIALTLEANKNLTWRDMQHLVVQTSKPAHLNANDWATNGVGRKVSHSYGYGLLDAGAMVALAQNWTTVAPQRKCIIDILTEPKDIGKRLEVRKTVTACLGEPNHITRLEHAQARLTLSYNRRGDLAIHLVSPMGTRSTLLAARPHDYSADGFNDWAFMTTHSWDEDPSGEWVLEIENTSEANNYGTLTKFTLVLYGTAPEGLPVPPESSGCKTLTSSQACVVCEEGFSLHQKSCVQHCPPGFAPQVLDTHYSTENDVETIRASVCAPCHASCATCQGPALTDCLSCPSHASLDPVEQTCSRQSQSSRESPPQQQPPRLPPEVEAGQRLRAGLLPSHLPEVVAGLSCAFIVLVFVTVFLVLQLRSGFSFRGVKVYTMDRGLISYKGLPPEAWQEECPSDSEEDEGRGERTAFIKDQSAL
Background: The purpose of a counterscreen is to sort out artefacts and off-target activity.

For experiment [8], the system named is Zika virus NS2B-NS3 protease (linked construct). As to the kind of experiment: Confirmatory screen NINDS AMC qHTS for Zika virus inhibitors (AID 1347152). Note: potency is the fitted concentration of half-maximal effect; nearly all actives have a fitted effect of over 70% in size. The gist of the method:
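In this dose-response qHTS, AMC release from 10 microM Bz-Nle-KRR-AMC by 1 nM linked protease is measured over 15 minutes (about 20% conversion) at pH 8.0. Percent inhibition is fitted to a 4-parameter Hill curve.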

T1 sequence (P78324 whole entry, looked up, the tested form may be a part): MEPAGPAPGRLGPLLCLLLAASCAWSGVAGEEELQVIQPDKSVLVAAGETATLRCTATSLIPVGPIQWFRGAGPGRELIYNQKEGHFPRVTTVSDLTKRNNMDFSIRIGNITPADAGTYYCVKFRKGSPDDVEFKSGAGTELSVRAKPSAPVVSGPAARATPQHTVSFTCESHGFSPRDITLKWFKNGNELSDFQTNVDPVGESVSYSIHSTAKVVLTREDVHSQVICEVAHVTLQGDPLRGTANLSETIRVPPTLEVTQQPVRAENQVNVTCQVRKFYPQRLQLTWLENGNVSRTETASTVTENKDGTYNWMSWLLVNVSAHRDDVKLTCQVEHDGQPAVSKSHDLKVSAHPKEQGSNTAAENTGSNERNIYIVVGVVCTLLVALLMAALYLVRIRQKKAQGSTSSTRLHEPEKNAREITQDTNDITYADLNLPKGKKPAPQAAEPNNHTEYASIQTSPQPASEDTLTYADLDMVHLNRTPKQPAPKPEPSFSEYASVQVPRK
T1 sequence (Q08722 whole entry, looked up, the tested form may be a part): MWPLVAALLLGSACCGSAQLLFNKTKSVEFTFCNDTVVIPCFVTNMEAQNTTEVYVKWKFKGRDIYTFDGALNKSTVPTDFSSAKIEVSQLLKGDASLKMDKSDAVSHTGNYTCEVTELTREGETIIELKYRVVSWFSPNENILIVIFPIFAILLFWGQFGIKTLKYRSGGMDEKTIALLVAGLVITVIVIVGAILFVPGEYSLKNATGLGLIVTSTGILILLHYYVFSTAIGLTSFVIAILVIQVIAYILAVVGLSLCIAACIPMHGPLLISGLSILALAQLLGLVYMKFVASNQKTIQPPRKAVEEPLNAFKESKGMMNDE
Sequence of N-terminal Xaa-Pro-Lys N-methyltransferase 1 (Homo sapiens) (Q9BV86 whole entry, looked up): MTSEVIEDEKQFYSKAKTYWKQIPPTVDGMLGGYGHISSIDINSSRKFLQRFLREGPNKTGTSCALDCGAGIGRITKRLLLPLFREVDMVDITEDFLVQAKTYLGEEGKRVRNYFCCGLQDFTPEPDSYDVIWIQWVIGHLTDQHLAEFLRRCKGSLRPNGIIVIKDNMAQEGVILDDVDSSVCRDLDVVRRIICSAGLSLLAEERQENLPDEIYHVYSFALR
Sequence of Parathyroid hormone/parathyroid hormone-related peptide receptor (Homo sapiens) (Q03431 whole entry, looked up): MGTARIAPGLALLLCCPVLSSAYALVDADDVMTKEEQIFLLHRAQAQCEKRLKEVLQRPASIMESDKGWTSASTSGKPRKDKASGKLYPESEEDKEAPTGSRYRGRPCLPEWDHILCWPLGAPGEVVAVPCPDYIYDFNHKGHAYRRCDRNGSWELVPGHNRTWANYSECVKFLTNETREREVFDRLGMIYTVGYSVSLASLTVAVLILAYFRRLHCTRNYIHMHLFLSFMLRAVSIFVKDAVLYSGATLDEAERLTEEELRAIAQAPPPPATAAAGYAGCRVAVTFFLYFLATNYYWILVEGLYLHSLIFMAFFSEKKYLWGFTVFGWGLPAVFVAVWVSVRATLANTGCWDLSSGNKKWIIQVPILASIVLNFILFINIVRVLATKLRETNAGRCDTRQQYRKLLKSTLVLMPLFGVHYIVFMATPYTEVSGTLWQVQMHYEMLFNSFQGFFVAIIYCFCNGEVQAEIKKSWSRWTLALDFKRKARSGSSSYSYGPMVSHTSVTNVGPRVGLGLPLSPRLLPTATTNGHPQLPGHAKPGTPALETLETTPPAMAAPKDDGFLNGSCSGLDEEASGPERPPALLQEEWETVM

As to `O=C1Cc2c([nH]c3ccc(Br)cc23)-c2ccccc2N1`, the Potency result in [1], in [2], in [3] and in experiment [5] was “inactive” in each case. Besides, the Potency in experiment [4] was 50.1 µM (active).
Turning to `Nc1ccc(-c2nc3ccc(-c4nc5ccc(N)cc5[nH]4)cc3[nH]2)cc1`, the Potency entry in experiment [1] and in experiment [3] was “inactive” throughout. In addition, the Potency in experiment [4] was 56.2 µM (active); in experiment [5], 26.7 µM (active).
As to `CC(/C=C/c1cccc(Oc2ccc(F)cc2)c1)N(O)C(N)=O` (stereo not given), the Potency entry in experiment [1], in experiment [2], in experiment [3] and in [4] was “inactive” each time.
`CNc1cc(NS(=O)(=O)c2ccc(N)cc2)nc(NC)n1`: the Potency result in experiment [1], in [2], in experiment [3], in experiment [4] and in [5] was “inactive” throughout.
Turning to `CC(=O)O[C@H]1CC2(C)[C@@H](C[C@@H](O)[C@H]3[C@@]4(C)CC[C@@H](O)[C@@H](C)[C@@H]4CC[C@@]32C)C1=C(CCC=C(C)C)C(=O)O` (stereo not given in full), the Potency entry in experiment [3], in experiment [4] and in experiment [5] was “inactive” in each case.
In the case of `CCCCOC(=O)NS(=O)(=O)c1sc(CC(C)C)cc1-c1ccc(Cn2c(CC)nc3c(C)cc(C)nc32)cc1`, the Potency result in experiment [6], in experiment [2], in experiment [3], in experiment [4] and in [5] was “inactive” in each case. In addition, the result in [7] was inactive.
As to `N#C/C(=C\c1ccc(O)c(O)c1)C(=O)NCCCNC(=O)/C(C#N)=C/c1ccc(O)c(O)c1`, the Potency result in experiment [1] and in [3] was “inactive” in each case. Besides, the Potency in experiment [4] is 39.8 µM (active); in experiment [5], 0.597 µM (active).
Take `c1ccc(CN2CCC3(CCCc4ccccc43)CC2)cc1`: the Potency entry in experiment [6], in experiment [2], in [3] and in experiment [5] was “inactive” throughout. For the same compound, the outcome in [7] was inactive. In experiment [4], the Potency was 50.1 µM (active).
For the compound `C[C@H](O)C(=O)C1=Nc2c(nc(N)[nH]c2=O)NC1`, the Potency result in experiment [1], in [2] and in [3] was “inactive” in each case. For the same compound, the Potency in experiment [4] was 44.7 µM (active); in experiment [5] it was 23.8 µM (active).
For the compound `O=S(=O)(c1cccc2c(Cl)cccc12)N1CCCNCC1`, the Potency entry in experiment [6], in experiment [2], in experiment [3] and in [5] was “inactive” throughout.
Turning to `O=c1[nH]ccc2c(O)cccc12`, the Potency entry in experiment [1] and in experiment [3] was “inactive” throughout. The values for the Potency in experiment [4] and in experiment [5] were 56.2 µM (active) and 29.9 µM (active), respectively.
As for `NC1(C(=O)O)CCCCC1`, the Potency entry in [1], in [2], in experiment [3], in experiment [4] and in experiment [5] was “inactive” in each case.
For the compound `NC[C@@H]1O[C@H](c2ccccc2)Cc2c1ccc(O)c2O`, the Potency entry in experiment [1], in [2], in experiment [3] and in experiment [5] was “inactive” each time.
With `CCCCCCCC/C=C\CCCCCCCC(=O)NCCc1ccc(O)c(O)c1`, the Potency entry in experiment [1], in [2], in experiment [3] and in experiment [4] was “inactive” each time. Besides, the Potency in experiment [5] was 7.52 µM (active).
In the case of `Cn1c(=O)c2[nH]c(-c3ccc(S(=O)(=O)O)cc3)nc2n(C)c1=O`, the Potency result in [1], in experiment [3] and in [5] was “inactive” throughout. Also, the Potency in experiment [4] was 12.6 µM (active); with Furin (Homo sapiens), 12.1 µM (active); in experiment [8], 6.81 µM (active).
Turning to `CC[n+]1c(/C=C/C=C2/N(C)c3ccccc3C2(C)C)sc2ccccc21`, the Potency result in [3] is “inactive”. The Potency in [4] is 35.5 µM (active).
For the compound `CC[C@@H]1Cc2cc(O)ccc2C2=C1c1ccc(O)cc1C[C@H]2CC`, the Potency entry in [1], in experiment [3] and in experiment [5] was “inactive” in each case. For the same compound, the Potency in [4] is 79.4 µM (active).
Consider `N[C@@H](CCC(=O)N[C@H](CSN=O)C(=O)NCC(=O)O)C(=O)O`, for which the outcome in [7] was inactive. The Potency entry in experiment [3], in [4] and in [5] was “inactive” in each case.
